According to PubChem BioAssay (NCI):
The panel holds about 83,000 compounds, 20% with a hit somewhere; the sample as a whole holds those more often.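 Note: values are percent growth. 100 is the growth of untreated cells, values between 100 and 0 indicate rising inhibition; between -100 and 0 indicates cell death.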 Values without a mark were called inactive. Calls of active or inactive are those of the source. How the source made its calls: active means growth percent below 10; inactive means the rest.

Experiments:
Assay in all cases: NCI-60 one-dose screen, 48 h (100 = growth as untreated, 0 = no growth, -100 = all killed)
Conditions in all cases: 10 µM unless noted
NCI-H23 lung = system: NCI-H23 lung
NCI-H226 lung = system: NCI-H226 lung
NCI-H322M lung = system: NCI-H322M lung
HOP-62 NSCLC = system: HOP-62 NSCLC
NCI-H460 lung = system: NCI-H460 lung
HOP-92 NSCLC = system: HOP-92 NSCLC
NCI-H522 lung = system: NCI-H522 lung
A549/ATCC NSCLC = system: A549/ATCC NSCLC
786-0 renal = system: 786-0 renal
COLO 205 colon = system: COLO 205 colon
DU-145 prostate = system: DU-145 prostate
K-562 leukemia = system: K-562 leukemia
MALME-3M melanoma = system: MALME-3M melanoma
MDA-MB-231 breast = system: MDA-MB-231 breast
RXF 393 renal = system: RXF 393 renal
SF-268 CNS = system: SF-268 CNS
SF-539 CNS = system: SF-539 CNS
UACC-257 melanoma = system: UACC-257 melanoma
M14 melanoma = system: M14 melanoma
SF-295 CNS = system: SF-295 CNS

Compound | growth (NCI-H23 lung) | growth (NCI-H226 lung) | growth (NCI-H322M lung) | growth (HOP-62 NSCLC) | growth (NCI-H460 lung) | growth (HOP-92 NSCLC) | growth (NCI-H522 lung) | growth (A549/ATCC NSCLC) | growth (786-0 renal) | growth (COLO 205 colon) | growth (DU-145 prostate) | growth (K-562 leukemia) | growth (MALME-3M melanoma) | growth (MDA-MB-231 breast) | growth (RXF 393 renal) | growth (SF-268 CNS) | growth (SF-539 CNS) | growth (UACC-257 melanoma) | growth (M14 melanoma) | growth (SF-295 CNS)
COc1ccc(/C=C/C(=O)c2ccc(NC(=O)CSc3nnc(-c4ccc(Cl)cc4)n3-c3ccccc3)cc2)cc1 | 92.4% | 104% | 106% | 103% | 104% | 107% | 84.6% | 74% | 98% | 106% | 106% | 80.1% | 118% | 91% | 104% | 96.1% | 109% | 86.7% | 91.9% | 
Nc1nc(N)c2cc(Sc3ccc(Cl)cc3)ccc2n1 | 33.6% | 48.9% | 27.7% | 53.1% | 13.4% | 6.59% (active) | 21% | 15.2% | 28% | -45.6% (active) | 29.7% | 4.88% (active) | 56.7% | 31.3% | 42.4% | 31.1% | 35% | 40.1% | 27.8% | 
Nc1ccc(C(OC(=O)c2cc3ccccc3c(Cc3c(O)c(C(=O)OC(c4ccc(N)cc4)(c4ccc(N)cc4)c4ccc(N)cc4)cc4ccccc34)c2O)(c2ccc(N)cc2)c2ccc(N)cc2)cc1 | 9.92% (active) | 30.8% | 3.77% (active) | 6.24% (active) | 1.82% (active) | -6.69% (active) | 9.97% (active) | 10.7% | 23.5% | -83.7% (active) | 21.9% | 7.72% (active) | 5.78% (active) | -9.83% (active) | 28% | 24.6% | 10.3% | 6.17% (active) | 14.9% | 
COc1ccc(C(=O)c2c(N)nc3n2CCCC3)cc1OC | 109% | 96.9% | 96.2% | 102% | 105% | 118% | 81.7% | 102% | 100% | 107% | 107% | 90.6% | 99.9% | 115% | 111% | 106% | 102% | 100% | 103% | 
Clc1ncnc2scc(C3COc4ccccc4O3)c12 (configuration not stated) | 95.9% | 75.3% | 98.6% | 105% | 106% | 78.9% | 53.6% | 95.5% | 104% | 100% | 76.8% | 69.8% | 58.7% | 98.3% | 99.6% | 101% | 94.1% | 93.2% | 88.4% | 
Clc1cc(Br)ccc1-c1ccc(CNCC2CCNCC2)o1 | 69.6% | 48.4% | 60.2% | 41% | 9.35% (active) | 56.3% | 55.3% | 17% | 42.3% | 27.9% | 62.4% | 18.9% | -4.35% (active) | 50.8% | 64.8% | 45% | 29.6% | 79.6% | 55.2% | 
OC(c1cc2cc(Cl)ccc2c2cc(C(F)(F)F)ccc12)C1CCCCN1 (configuration not stated) | -78.8% (active) | -73% (active) | -42.7% (active) | -92.3% (active) | -67.8% (active) | -76.1% (active) | -89.6% (active) | -85.9% (active) | -67.5% (active) | -87.2% (active) | -95.8% (active) | -76.8% (active) | -61.9% (active) | -68% (active) | -95.4% (active) | -90.1% (active) | -80.5% (active) | -84% (active) | -72% (active) | 
CCCCCCCCCCCCCCCCOc1ccc(S(=O)(=O)N(C)C)cc1[N+](=O)[O-] | 97.4% | 104% | 103% | 49.2% | 118% | 46.2% | 94.5% | 98.7% | 67.3% | 114% | 113% | 112% | 86.8% | 88.9% | 61.7% | 97.5% | 89.6% | 108% | 106% | 
COS(=O)(=O)CCN(CCOS(C)(=O)=O)S(C)(=O)=O | 105% | 100% | 108% | 109% | 101% | 89.1% | 78.2% | 90.1% | 97.9% | 117% | 105% | 76% | 98.9% | 109% | 105% | 107% | 91.2% | 82.6% | 94.3% | 
O=C1Nc2ccccc2/C1=C/c1c[nH]c2ccccc12 | 78.9% | 83.4% | 70.1% | 66% | 88.7% | 65.2% | 88.7% | 77.3% | 105% | 115% | 98.1% | 82.8% | 88.1% | 71.7% | 90.9% | 87.8% | 80.6% | 89.2% | 91.8% | 
Cc1ccccc1CNc1ncnc2[nH]ncc12 | 109% | 91.9% | 114% | 99.3% | 104% | 64.3% | 47.7% | 91% | 97.3% | 92.2% | 103% | 46.8% | 114% | 106% |  | 95.4% | 97.6% | 107% | 103% | 84.3%
CCOc1c(C#N)c2c(N)ncnc2n1C1OC(CO)C(O)C1O (configuration not stated) | 50.6% | 71.8% | 76.6% | 76.6% | 0.566% (active) | 50.1% | -22.4% (active) | 8.54% (active) | 76.1% | 8.97% (active) | -10.5% (active) | 0.169% (active) | 59.2% | 87.1% |  | 25.2% | 62.5% | 83.5% | 35% | 71.3%
O=C1OCC2=C1C(c1cccc(Br)c1)c1cc3c(cc1N2CCO)OCCO3 (configuration not stated) | 27.5% | -4.52% (active) | 35% | 28.7% | 0.468% (active) | 25.2% | -11.5% (active) | 13.5% | 21.8% | -24.5% (active) | -30.9% (active) | 17.5% |  | -21.5% (active) | 38.2% | 19% | 0.257% (active) | 49% | 14.6% | -4.99% (active)
CC(=O)c1c(O)c(C)c(O)c2c1OC1=CC(=O)/C(=C(/C)N)C(=O)C12C (configuration not stated) | 89.8% | 73.8% | 97.3% | 94.9% | 98.2% | 99.7% | 77.6% | 83% | 98.3% | 95.8% | 100% | 83% | 96.9% | 90.8% | 92.2% | 95.2% | 99.7% | 100% | 93.6% | 
CC1=C(C(=O)Nc2ccc(F)cc2)C(c2ccc(Cl)cc2)C2=C(CC(C)(C)CC2=O)N1 (configuration not stated) | 86% | 84.1% | 102% | 97.2% | 96.4% | 62% | 82.4% | 78.3% | 88.3% | 97% | 105% | 74% | 160% | 82% | 96.4% | 86.3% | 94% | 95.3% | 98.5% | 
Cc1ccc(Nc2nc(NCCO)c3ccccc3n2)cc1C | 15.8% | 1.03% (active) | 55.5% | 20.3% | -2.08% (active) | 89.7% | -21% (active) | 13.6% | 29% | -65.7% (active) | -14.6% (active) | 11.1% | 43.8% | 12.6% | 42.5% | 20.1% | 7% (active) | 62% | 24.4% | 
COc1ccc(C(=O)C(C#N)c2cc(OC)c(OC)c(OC)c2)cc1 (configuration not stated) | 113% | 99.4% | 105% | 109% | 107% | 83.6% | 85.2% | 98.1% | 97.6% | 106% | 114% | 98.1% | 106% | 115% | 103% | 114% | 93.8% | 97.4% | 102% | 
CCc1ccc2c(c1)N(CCO)C1=C(C(=O)OC1)C2c1cccc(Br)c1 (configuration not stated) | 40.9% | 39.5% | 38.9% | 31% | 11.2% | 75.6% | -26.3% (active) | 29.2% | 34.4% | 5.9% (active) | 12% | 14.8% |  | 34.9% | 10.9% | 47.2% | -8.23% (active) | 63.4% | 10.8% | -19.3% (active)
C=CCn1c(SCC(=O)Nc2ccc(/C(C)=N\O)cc2)nnc1-c1cc(-c2ccccc2)nc2ccccc12 | 38.9% | 65.4% | 69.2% | 67.9% | 52.1% | 99.5% | 41.6% | 43.9% | 45.2% | 64.2% | 75% | 27.6% | 96.3% | 58.3% | 68.8% | 62.8% | 50.6% | 75.6% | 34% | 
Cn1c(=O)c2[nH]c(Cc3ccc4c(c3)OCO4)nc2n(C)c1=O | 99.8% | 99.4% | 109% | 101% | 102% | 71.4% | 103% | 97% | 111% | 109% | 115% | 108% | 126% | 123% | 108% |  | 94.8% | 111% | 107% | 104%
O=C(CN1CCN(c2ccccc2)CC1)N1CCN(c2nnc(-c3ccc(Cl)cc3)c(-c3ccc(Cl)cc3)n2)CC1 | 82.3% | 68% | 89.9% | 66% | 47.9% | 71.3% | 59.7% | 54.8% | 40.1% | 51% | 76% | 22.4% | 126% | 76.4% | 49.9% | 65.2% | 60.2% | 61.6% | 69.5% | 
C#CC[C@@H]1C[C@]2(C)[C@H]3CC=C4[C@H]5[C@@H](C)[C@H](C)CC[C@]5(C(=O)NCCCN5CCN(CCCN)CC5)CC[C@@]4(C)[C@]3(C)CC[C@H]2C(C)(C)[C@H]1OC(C)=O | 19.8% | 86.5% | -48.2% (active) | 58.9% | -60.7% (active) | -20.5% (active) | -55.4% (active) | -23.5% (active) | -97% (active) | -69.9% (active) | 0.421% (active) | -23.3% (active) | -81% (active) | -70.4% (active) | -82.1% (active) | 85% | -94% (active) | -32.1% (active) | -69.2% (active) | 
C#CC[C@@H]1C[C@]2(C)[C@H]3CC[C@@H]4[C@H]5C(C(=C)C)CC[C@]5(C(=O)NCCCCCCCCN)CC[C@@]4(C)[C@]3(C)CC[C@H]2C(C)(C)[C@H]1OC(C)=O (some centres not stated) | 97.3% | 95.6% | 101% | 103% | 16.3% | 70.6% | 88.1% | 93.3% | 85.1% | 86% | 75.3% | -41.8% (active) | 111% | 67.9% | 71.5% | 91.2% | 88.3% | 119% | 102% | 
